Experimental data reported in the supplement of paper PMC10849652.
About 7,900 targets were measured; listed, in parts, are those with a hit and a random draw of the rest. About 0.6% of all pairs of compound and target were hits.

Key:
Experiment in all cases: log2 fold change, soluble protein after heating vs DMSO (PISA); higher = thermal stabilisation; K562 cells, 10 uM, 30 min; active = over 0.2 and 3.5 SD of the protein, either way, in both replicates (recomputed)
[1] = compound: CC1=C(C=C(C=C1)NC(=O)C2=CC(=CC=C2)C(C)(C)C#N)NC3=CC4=C(C=C3)N=CN(C4=O)C
Summary of the method: (§1)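 K562 cells at 2×10^6 cells/mL were treated with 10 μM compound for 30 min. Aliquots were heated for 3 min across 48°C-58°C, pooled, and extracted in PBS with 0.5% NP-40 at 4°C; soluble protein was the supernatant after 21,000xg for 90 min. Soluble protein was quantified by TMTpro 16plex LC-MS/MS with channel sums equalised, and reported as log2 fold change in thermal stability against DMSO controls, with values from duplicates.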

[2] = compound: CC1=C(C=C(C=C1)NC(=O)C2=CC(=CC=C2)N(C)C)NC(=O)C3=CC=C(C=C3)O
Summary of the method: as §1

[3] = compound: CC1=CC=C(C=C1)SC2=C3C=C(SC3=CN=C2)C(=O)N
Summary of the method: as §1

[4] = compound: CC1=NC(=CC=C1)C2=C(N=C(N2)C(C)(C)C)C3=CC4=NC=CN=C4C=C3
Summary of the method: as §1

Nexturastat A = compound: CCCCN(Cc1ccc(C(=O)NO)cc1)C(=O)Nc1ccccc1 [Nexturastat A]
Summary of the method: as §1

vemurafenib = compound: CCCS(=O)(=O)Nc1ccc(F)c(C(=O)c2c[nH]c3ncc(-c4ccc(Cl)cc4)cc23)c1F [vemurafenib]
Summary of the method: as §1

[5] = compound: CCCS(=O)(=O)Nc1ccc(F)c(C(=O)c2c[nH]c3ncc(Cl)cc23)c1F
Summary of the method: as §1

[6] = compound: CCCc1cc(C)[nH]c(=O)c1CNC(=O)c1cc(-c2ccnc(N3CCN(C)CC3)c2)cc2c1cnn2C(C)C
Summary of the method: as §1

givinostat = compound: CCN(CC)Cc1ccc2cc(COC(=O)Nc3ccc(C(=O)NO)cc3)ccc2c1 [givinostat]
Summary of the method: as §1

barasertib = compound: CCN(CCCOc1ccc2c(Nc3cc(CC(=O)Nc4cccc(F)c4)[nH]n3)ncnc2c1)CCOP(=O)(O)O [barasertib]
Summary of the method: as §1

Measured: log2 fold change

MED1 (UniProt Q15648)
inactive: [1] -0.043 | [2] 0.084 | [3] -0.067 | [4] -0.06 | Nexturastat A 0.079 | vemurafenib -0.028 | [5] -0.034 | [6] -0.006 | givinostat 0.001 | barasertib -0.023

IL27RA (UniProt Q6UWB1)
inactive: [1] -0.048 | [2] -0.048 | [3] -0.006 | [4] -0.018 | Nexturastat A 0.027 | vemurafenib -0.025 | [5] -0.091 | [6] -0.008 | givinostat 0.006 | barasertib 0.011

MIER1 isoform 12 (UniProt Q8N108)
active: Nexturastat A 0.306 | givinostat 0.31
inactive: [1] 0.003 | [2] 0.016 | [3] 0.002 | [4] 0.012 | vemurafenib -0.006 | [5] 0.008 | [6] -0.013 | barasertib 0.01

IGFBP2 (UniProt P18065)
inactive: [1] -0.154 | [2] 0.173 | [3] 0.201 | [4] 0.349 | Nexturastat A 0.106 | vemurafenib 0.262 | [5] -0.003 | [6] -0.409 | givinostat 0.056 | barasertib 0.012

MCUR1 (UniProt Q96AQ8)
inactive: [1] 0 | [2] -0.067 | [3] -0.01 | [4] 0.012 | Nexturastat A -0.06 | vemurafenib 0.018 | [5] -0.041 | [6] -0.079 | givinostat -0.033 | barasertib -0.008

MFSD5 isoform 2 (UniProt Q6N075)
inactive: [1] 0.038 | [2] 0.015 | [3] -0.078 | [4] 0.064 | Nexturastat A -0.014 | vemurafenib 0.023 | [5] -0.118 | [6] -0.039 | givinostat -0.039 | barasertib 0.122

KPNA4 (UniProt O00629)
Chain of UniProt O00629 (O00629 whole entry, looked up): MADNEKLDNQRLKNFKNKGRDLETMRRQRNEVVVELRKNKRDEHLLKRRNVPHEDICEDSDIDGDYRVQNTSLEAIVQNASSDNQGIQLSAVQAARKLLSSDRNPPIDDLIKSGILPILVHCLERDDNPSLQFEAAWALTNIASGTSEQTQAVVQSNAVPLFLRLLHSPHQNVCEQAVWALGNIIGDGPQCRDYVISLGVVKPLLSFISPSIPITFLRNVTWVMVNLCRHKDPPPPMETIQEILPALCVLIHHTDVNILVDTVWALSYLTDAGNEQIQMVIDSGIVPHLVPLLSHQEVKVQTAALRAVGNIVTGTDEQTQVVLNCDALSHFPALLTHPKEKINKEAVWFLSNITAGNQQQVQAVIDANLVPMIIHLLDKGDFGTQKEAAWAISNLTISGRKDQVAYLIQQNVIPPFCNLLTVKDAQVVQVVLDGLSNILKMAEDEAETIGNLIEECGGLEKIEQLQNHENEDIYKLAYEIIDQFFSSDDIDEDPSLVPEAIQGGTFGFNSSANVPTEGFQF
inactive: [1] 0.016 | [2] 0.007 | [3] 0.017 | [4] 0.045 | Nexturastat A -0.008 | vemurafenib 0.031 | [5] 0.038 | [6] 0.023 | givinostat 0.006 | barasertib 0.007

MAP3K7 (UniProt O43318)
inactive: [1] -0.008 | [2] -0.039 | [3] 0.041 | [4] 0.019 | Nexturastat A 0.027 | vemurafenib 0.042 | [5] 0.074 | [6] 0.008 | givinostat 0.093 | barasertib 0.079

IPO13 (UniProt O94829)
inactive: [1] 0.068 | [2] -0.013 | [3] -0.008 | [4] -0.027 | Nexturastat A -0.03 | vemurafenib -0.01 | [5] 0.047 | [6] 0.009 | givinostat -0.011 | barasertib 0.044

MGST3 (UniProt O14880)
Chain of UniProt O14880 (O14880 whole entry, looked up): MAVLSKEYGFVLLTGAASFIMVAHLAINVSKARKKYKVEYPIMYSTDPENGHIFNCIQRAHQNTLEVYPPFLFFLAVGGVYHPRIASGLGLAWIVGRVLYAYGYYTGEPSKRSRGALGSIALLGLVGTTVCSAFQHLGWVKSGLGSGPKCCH
inactive: [1] -0.029 | [2] 0.005 | [3] 0 | [4] -0.049 | Nexturastat A 0.015 | vemurafenib -0.037 | [5] -0.011 | [6] -0.057 | givinostat 0.003 | barasertib 0.003

LRRFIP1 (UniProt Q32MZ4)
Chain of UniProt Q32MZ4 (Q32MZ4 whole entry, looked up): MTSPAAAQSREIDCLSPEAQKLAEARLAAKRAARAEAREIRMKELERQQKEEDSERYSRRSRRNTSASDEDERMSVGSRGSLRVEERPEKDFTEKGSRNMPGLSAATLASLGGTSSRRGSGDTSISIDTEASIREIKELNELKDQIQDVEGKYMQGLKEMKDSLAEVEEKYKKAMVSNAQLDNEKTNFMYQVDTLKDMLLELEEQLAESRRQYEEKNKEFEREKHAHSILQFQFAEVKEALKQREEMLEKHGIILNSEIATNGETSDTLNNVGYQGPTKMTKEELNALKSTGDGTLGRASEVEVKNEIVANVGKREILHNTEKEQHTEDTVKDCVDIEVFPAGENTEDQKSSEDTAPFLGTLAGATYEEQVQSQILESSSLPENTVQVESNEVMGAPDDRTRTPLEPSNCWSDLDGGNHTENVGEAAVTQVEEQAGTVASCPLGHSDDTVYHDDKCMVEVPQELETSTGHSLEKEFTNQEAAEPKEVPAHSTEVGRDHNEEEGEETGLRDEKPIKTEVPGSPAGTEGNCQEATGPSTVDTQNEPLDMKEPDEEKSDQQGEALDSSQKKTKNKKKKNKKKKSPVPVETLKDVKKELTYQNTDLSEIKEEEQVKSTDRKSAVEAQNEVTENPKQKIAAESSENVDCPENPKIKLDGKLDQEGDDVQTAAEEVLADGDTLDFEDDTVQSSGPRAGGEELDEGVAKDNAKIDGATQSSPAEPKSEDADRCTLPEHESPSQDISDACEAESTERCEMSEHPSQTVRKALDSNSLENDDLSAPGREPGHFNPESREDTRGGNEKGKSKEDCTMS
inactive: [1] -0.024 | [2] 0.003 | [3] -0.012 | [4] -0.01 | Nexturastat A 0.005 | vemurafenib -0.019 | [5] -0.027 | [6] -0.002 | givinostat 0.014 | barasertib 0.004

KTN1 (UniProt Q86UP2)
Chain of UniProt Q86UP2 (Q86UP2 whole entry, looked up): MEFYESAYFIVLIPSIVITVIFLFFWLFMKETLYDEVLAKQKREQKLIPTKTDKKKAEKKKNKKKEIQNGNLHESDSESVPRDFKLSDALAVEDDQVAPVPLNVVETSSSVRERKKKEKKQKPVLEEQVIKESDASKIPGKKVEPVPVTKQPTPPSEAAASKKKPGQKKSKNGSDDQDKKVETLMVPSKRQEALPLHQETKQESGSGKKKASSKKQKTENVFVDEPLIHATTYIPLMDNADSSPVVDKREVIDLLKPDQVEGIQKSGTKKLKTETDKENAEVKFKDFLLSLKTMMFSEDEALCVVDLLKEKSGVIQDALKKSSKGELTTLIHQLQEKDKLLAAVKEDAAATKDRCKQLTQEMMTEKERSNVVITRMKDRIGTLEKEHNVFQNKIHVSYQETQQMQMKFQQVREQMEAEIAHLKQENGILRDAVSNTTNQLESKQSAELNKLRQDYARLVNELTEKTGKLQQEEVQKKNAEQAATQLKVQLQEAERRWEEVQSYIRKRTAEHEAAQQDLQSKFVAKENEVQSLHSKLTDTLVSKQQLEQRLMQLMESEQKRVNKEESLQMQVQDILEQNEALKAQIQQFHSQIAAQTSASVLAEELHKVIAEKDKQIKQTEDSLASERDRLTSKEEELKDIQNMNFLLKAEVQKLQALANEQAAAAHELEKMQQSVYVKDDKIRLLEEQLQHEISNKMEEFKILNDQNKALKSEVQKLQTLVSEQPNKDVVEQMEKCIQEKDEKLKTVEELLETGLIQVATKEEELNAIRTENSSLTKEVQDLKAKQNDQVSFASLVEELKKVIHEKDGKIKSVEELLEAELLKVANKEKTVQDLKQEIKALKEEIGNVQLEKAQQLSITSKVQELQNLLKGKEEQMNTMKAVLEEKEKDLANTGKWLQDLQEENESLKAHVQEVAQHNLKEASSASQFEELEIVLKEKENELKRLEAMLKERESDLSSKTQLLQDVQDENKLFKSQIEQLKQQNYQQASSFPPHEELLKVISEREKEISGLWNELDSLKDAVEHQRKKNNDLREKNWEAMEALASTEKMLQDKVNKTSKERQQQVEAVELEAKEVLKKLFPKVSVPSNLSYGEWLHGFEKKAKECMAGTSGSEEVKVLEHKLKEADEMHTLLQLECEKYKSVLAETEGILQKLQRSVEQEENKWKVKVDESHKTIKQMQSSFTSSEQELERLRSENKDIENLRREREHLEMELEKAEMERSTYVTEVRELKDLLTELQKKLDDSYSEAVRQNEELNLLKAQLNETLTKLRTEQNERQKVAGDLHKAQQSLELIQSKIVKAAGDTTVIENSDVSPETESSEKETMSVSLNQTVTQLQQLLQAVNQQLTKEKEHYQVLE
inactive: [1] -0.071 | [2] -0.051 | [3] 0.014 | [4] -0.002 | Nexturastat A 0.141 | vemurafenib 0.012 | [5] 0.027 | [6] 0.034 | givinostat 0.022 | barasertib 0.033

LIMD1 (UniProt Q9UGP4)
Chain of UniProt Q9UGP4 (Q9UGP4 whole entry, looked up): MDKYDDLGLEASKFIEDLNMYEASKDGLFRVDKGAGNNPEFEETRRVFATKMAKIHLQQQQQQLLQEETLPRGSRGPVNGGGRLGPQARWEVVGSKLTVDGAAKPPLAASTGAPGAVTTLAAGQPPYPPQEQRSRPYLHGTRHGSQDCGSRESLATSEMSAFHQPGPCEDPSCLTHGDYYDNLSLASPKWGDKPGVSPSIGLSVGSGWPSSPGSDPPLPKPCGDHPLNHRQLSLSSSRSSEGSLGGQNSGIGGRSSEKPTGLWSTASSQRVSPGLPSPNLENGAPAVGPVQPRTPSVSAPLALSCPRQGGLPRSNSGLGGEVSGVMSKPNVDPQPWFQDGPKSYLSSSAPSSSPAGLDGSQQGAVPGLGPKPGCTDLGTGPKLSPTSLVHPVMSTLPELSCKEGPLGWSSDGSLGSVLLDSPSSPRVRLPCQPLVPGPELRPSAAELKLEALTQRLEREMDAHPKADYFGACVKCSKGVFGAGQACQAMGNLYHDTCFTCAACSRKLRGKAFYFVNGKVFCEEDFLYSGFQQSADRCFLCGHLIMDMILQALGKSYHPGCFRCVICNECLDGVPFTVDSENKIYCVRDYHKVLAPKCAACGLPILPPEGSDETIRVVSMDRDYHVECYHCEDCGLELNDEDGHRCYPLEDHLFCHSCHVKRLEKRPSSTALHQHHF
inactive: [1] 0 | [2] 0.009 | [3] 0.037 | [4] -0.012 | Nexturastat A -0.022 | vemurafenib 0.024 | [5] 0.084 | [6] 0.019 | givinostat 0.02 | barasertib -0.017

MARCKS (UniProt P29966)
inactive: [1] -0.001 | [2] -0.066 | [3] 0.01 | [4] 0.072 | Nexturastat A -0.104 | vemurafenib 0.047 | [5] -0.004 | [6] 0.252 | givinostat -0.096 | barasertib 0.005

LEMD2 (UniProt Q8NC56)
inactive: [1] -0.068 | [2] -0.02 | [3] 0.038 | [4] 0.051 | Nexturastat A -0.002 | vemurafenib -0.001 | [5] 0.045 | [6] 0.002 | givinostat -0.022 | barasertib 0.017

MIF (UniProt P14174)
Chain of UniProt P14174 (P14174 whole entry, looked up): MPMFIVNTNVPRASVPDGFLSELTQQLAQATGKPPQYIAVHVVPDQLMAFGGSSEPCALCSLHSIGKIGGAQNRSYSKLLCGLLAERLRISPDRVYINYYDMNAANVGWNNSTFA
inactive: [1] 0.056 | [2] -0.014 | [3] 0.056 | [4] 0.098 | Nexturastat A -0.29 | vemurafenib -0.009 | [5] -0.047 | [6] -0.076 | givinostat -0.113 | barasertib -0.009

IRAK4 (UniProt Q9NWZ3)
inactive: [1] 0.006 | [2] -0.039 | [3] 0 | [4] 0.03 | Nexturastat A 0.009 | vemurafenib 0.041 | [5] 0.068 | [6] -0.003 | givinostat 0.062 | barasertib 0.024

ILVBL (UniProt A1L0T0)
inactive: [1] -0.021 | [2] -0.052 | [3] 0.005 | [4] -0.051 | Nexturastat A 0.007 | vemurafenib 0.037 | [5] 0.049 | [6] 0.004 | givinostat -0.002 | barasertib 0.021

ILK (UniProt Q13418)
Chain of UniProt Q13418 (Q13418 whole entry, looked up): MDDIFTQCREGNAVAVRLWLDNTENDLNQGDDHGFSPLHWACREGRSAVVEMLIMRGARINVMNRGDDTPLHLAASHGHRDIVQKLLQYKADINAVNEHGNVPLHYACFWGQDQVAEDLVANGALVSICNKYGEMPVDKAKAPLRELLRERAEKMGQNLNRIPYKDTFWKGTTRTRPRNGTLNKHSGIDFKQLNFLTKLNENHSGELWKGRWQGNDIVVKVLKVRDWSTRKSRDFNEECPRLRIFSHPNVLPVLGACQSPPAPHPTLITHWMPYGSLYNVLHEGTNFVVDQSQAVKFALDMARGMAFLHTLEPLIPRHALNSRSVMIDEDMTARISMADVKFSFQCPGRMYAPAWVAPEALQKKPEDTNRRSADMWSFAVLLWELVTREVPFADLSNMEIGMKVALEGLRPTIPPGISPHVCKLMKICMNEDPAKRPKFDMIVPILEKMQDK
inactive: [1] -0.179 | [2] -0.053 | [3] 0.025 | [4] -0.208 | Nexturastat A 0.135 | vemurafenib -0.075 | [5] -0.005 | [6] -0.031 | givinostat 0.041 | barasertib 0.019

KNTC1 (UniProt P50748)
inactive: [1] -0.027 | [2] -0.003 | [3] -0.021 | [4] 0.026 | Nexturastat A 0.034 | vemurafenib 0.042 | [5] 0.036 | [6] 0.092 | givinostat 0.082 | barasertib 0.035

LMF2 (UniProt Q9BU23)
inactive: [1] 0.009 | [2] -0.07 | [3] 0.025 | [4] -0.078 | Nexturastat A -0.022 | vemurafenib 0.067 | [5] -0.022 | [6] 0.016 | givinostat 0.033 | barasertib -0.002

KIFBP (UniProt Q96EK5)
inactive: [1] 0.019 | [2] 0.034 | [3] 0.052 | [4] 0.027 | Nexturastat A -0.107 | vemurafenib 0.067 | [5] 0.093 | [6] -0.013 | givinostat -0.004 | barasertib 0.022

MAPKAPK3 (UniProt Q16644)
Chain of UniProt Q16644 (Q16644 whole entry, looked up): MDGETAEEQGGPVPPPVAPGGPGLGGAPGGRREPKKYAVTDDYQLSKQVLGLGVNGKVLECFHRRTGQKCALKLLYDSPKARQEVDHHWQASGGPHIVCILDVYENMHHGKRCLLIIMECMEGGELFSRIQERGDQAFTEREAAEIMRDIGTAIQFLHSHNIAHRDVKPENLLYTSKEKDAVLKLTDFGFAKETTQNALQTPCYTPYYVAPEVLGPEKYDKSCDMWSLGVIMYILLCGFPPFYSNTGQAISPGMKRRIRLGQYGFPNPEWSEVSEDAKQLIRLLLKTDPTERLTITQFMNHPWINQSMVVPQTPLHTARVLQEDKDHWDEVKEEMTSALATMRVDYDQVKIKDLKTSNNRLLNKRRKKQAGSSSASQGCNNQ
inactive: [1] 0.24 | [2] 0.097 | [3] -0.025 | [4] 0.069 | Nexturastat A -0.134 | vemurafenib 0.033 | [5] 0.063 | [6] -0.012 | givinostat 0.015 | barasertib 0.039

LNPEP (UniProt Q9UIQ6)
inactive: [1] 0.018 | [2] 0.03 | [3] 0.01 | [4] -0.009 | Nexturastat A -0.051 | vemurafenib -0.013 | [5] 0.015 | [6] 0.008 | givinostat 0.014 | barasertib -0.009

KDELR2 (UniProt P33947)
inactive: [1] 0.058 | [2] 0.099 | [3] 0.064 | [4] -0.094 | Nexturastat A -0.13 | vemurafenib -0.079 | [5] -0.054 | [6] -0.128 | givinostat -0.064 | barasertib 0.036

KLHDC4 (UniProt Q8TBB5)
Chain of UniProt Q8TBB5 (Q8TBB5 whole entry, looked up): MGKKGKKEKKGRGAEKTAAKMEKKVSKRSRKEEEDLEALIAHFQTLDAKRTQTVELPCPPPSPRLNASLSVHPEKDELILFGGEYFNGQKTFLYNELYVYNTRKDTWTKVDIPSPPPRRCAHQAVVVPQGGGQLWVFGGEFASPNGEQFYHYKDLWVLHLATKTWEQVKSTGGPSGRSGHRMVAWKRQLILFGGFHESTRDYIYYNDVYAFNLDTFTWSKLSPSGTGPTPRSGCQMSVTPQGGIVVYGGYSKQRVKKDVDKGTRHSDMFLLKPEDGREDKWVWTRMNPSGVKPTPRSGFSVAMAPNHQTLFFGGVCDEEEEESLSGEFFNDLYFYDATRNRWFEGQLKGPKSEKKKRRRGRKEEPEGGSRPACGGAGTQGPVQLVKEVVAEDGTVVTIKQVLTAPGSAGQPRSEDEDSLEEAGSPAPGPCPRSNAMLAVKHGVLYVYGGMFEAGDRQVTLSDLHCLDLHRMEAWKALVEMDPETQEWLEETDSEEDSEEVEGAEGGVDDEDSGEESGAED
inactive: [1] -0.027 | [2] -0.003 | [3] -0.007 | [4] -0.092 | Nexturastat A 0.18 | vemurafenib 0.096 | [5] 0.076 | [6] -0.223 | givinostat -0.011 | barasertib 0.028

KDM1A isoform 2 (UniProt O60341)
inactive: [1] -0.029 | [2] 0.058 | [3] 0.01 | [4] 0.002 | Nexturastat A 0.023 | vemurafenib -0.02 | [5] 0.033 | [6] 0.046 | givinostat 0.101 | barasertib 0.013

LIMA1 isoform 4 (UniProt Q9UHB6)
inactive: [1] -0.082 | [2] 0.133 | [3] -0.014 | [4] 0.033 | Nexturastat A 0.004 | vemurafenib 0.061 | [5] 0.011 | [6] -0.033 | givinostat 0.032 | barasertib -0.025

KIF21A isoform 4 (UniProt Q7Z4S6)
inactive: [1] 0.051 | [2] -0.067 | [3] -0.003 | [4] -0.043 | Nexturastat A 0.106 | vemurafenib -0.045 | [5] 0.014 | [6] -0.025 | givinostat 0.069 | barasertib 0.104

KIF11 (UniProt P52732)
inactive: [1] -0.032 | [2] -0.119 | [3] -0.005 | [4] -0.033 | Nexturastat A 0.155 | vemurafenib 0.071 | [5] 0.077 | [6] 0.076 | givinostat 0.09 | barasertib 0.049
